Screens from PubChem.
An excerpt weighted towards active compounds, which were near 21% of everything screened.
Pf growth 96h: P. falciparum growth inhibition at 96 hour, primary screen for plastid delayed-death inhibitors | P. falciparum luciferase reporter growth, 96 h | 320,000 tested, 6.9% active | AID 504834 | Potency, µM (doses to about 28.7 µM), inactives show at the highest dose activity change, negative = inhibition, hits mostly inhibitors; active = well fitted inhibition curve with a large enough effect; inconclusive = small, poorly fitted or top-dose-only effect, or another doubt; inactive = no such curve, though single readings can be large or run the other way; note: potency is the fitted concentration of half-maximal effect; % is set by controls: 0 for no effect and ±100 for the full control effect
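Plates of compound plus infected erythrocytes (2% hematocrit, 0.05% parasitemia final) incubate 96 hours, 37 C, 5% CO2. Detection reagent added; reduced luminescence from the parasites' luciferase reporter flags inhibition.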
Shiga inhibitor: Shiga toxin inhibition; Vero cells, Shiga toxin protein synthesis inhibition reporter; 290,000 tested, 9.2% active; inhibition, % at 38.7 µM; AID 2315; in the data active = inhibition mostly above about 28%, no sharp cut-off; inactive = mostly below about 43%; note: 0% is about no effect
Cycloheximide cs: counter-screen hit for Shiga toxin inhibitors, cycloheximide | AID 2314 | cell reporter, cycloheximide protein synthesis inhibition counterscreen | max response, % | 300,000 tested, 12% active; in the data active = max response mostly above about 13%, no sharp cut-off; inactive = mostly below about 14%; note: read at 38.3 µM for the half of the compounds with a filed dose; 0% is about no effect
Pf growth 48h: inhibits P. falciparum growth in the first generation, 48 h | 310,000 tested, 5.9% active | Potency, µM (series often up to 28.7 µM), for the others: at the highest dose activity change, negative = inhibition, most hits filed as inhibitors | P. falciparum luciferase growth in erythrocytes, 48 h | AID 504832; active = well fitted inhibition curve with a large enough effect; inconclusive = small, poorly fitted or top-dose-only effect, or another doubt; inactive = no such curve, though single readings can be large or run the other way; note: potency is the fitted concentration of half-maximal effect; % is set by controls: 0 for no effect and ±100 for the full control effect
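In quantitative HTS format, infected erythrocytes bearing luciferase-reporter parasites were treated for a single generation at 37 C. Luminescence after adding detection reagent served as the growth measure.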
SARS PLpro yeast: blocks SARS-CoV papain-like protease in a yeast assay. S. cerevisiae expressing SARS-CoV PLpro, growth rescue. Potency, µM (titrated, usually from 32.9 µM), inactives show at the highest dose activity, positive = growth rescue, actives largely listed as activators. 330,000 tested, 0.19% active. AID 485353; note: potency is the fitted concentration of half-maximal effect; 0% is about no effect; nearly all actives have a fitted effect of over 55% in size
NS1 inh: blocks influenza NS1 protein function. 270,000 tested, 0.4% active. Potency, µM (titrated, usually from 46.1 µM), without a hit: at the top dose activity, positive = more growth. AID 2326; note: potency is the fitted concentration of half-maximal effect; actives are rising curves; nearly all actives have a fitted effect of over 50% in size
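OD600 was taken as the measure of yeast growth restored by compound in an NS1-expressing S. cerevisiae strain. Cells had been washed out of glucose medium and diluted 1:100 into galactose -URA medium, pH 6.0.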
* hit, by the source's call; i = inactive; ? = inconclusive; . = not tested or not shown; [ ] = dose if it differs, or a comment. Unless noted, calls come from the whole dose curve.

SMILES	Pf growth 96h	Shiga inhibitor	Cycloheximide cs	Pf growth 48h	SARS PLpro yeast	NS1 inh
Cc1ccc(NC(=O)Nc2ccc3c(c2)OCO3)c(Br)c1	?	192	43*	39%	2%	-1%
C=CCc1cccc(C=Nc2cccn3cc(-c4ccccc4)nc23)c1O	6%	69*	32*	92%	-3%	.
CCc1ccccc1NC(=S)N1CCC(NC(=O)c2ccc(OC)cc2)CC1	?	-13	-1	3%	0%	-1%
CCOc1ccc2nc(NC3=NC(C)(C)C=C(C)N3)nc(C)c2c1	?	-12	-3	.	8%	-1%
Nc1c(C(=O)OCc2ccccc2)c2nc3ccccc3nc2n1Cc1cccs1	15µM*	-8	0	.	-7%	9%
CCn1c(COc2ccccc2OC)nnc1SCC#N	?	-24	-1	10%	3%	6%
CCOc1ccc(NCc2ccccc2OCc2cccc(F)c2)cc1	?	-2	-1	?	12%	27%
C[n+]1c(-c2ccccc2)c2cc(N)ccc2c2ccc(N)cc21	-22%	-14	-7	?	5%	-56%
CC(CSC(=O)c1ccccc1)C(=O)N1C[C@@H](Sc2ccccc2)C[C@H]1C(=O)O (stereo partly drawn)	0%	.	.	-2%	.	.
COc1ccc(NC(=O)NNC(=O)COc2ccc3cc(Br)ccc3c2)c(OC)c1	-13%	-3	1	-22%	3%	17%
CCOc1ccccc1N(C(=O)c1snc(C(N)=O)c1N)C(C(=O)NCc1ccccc1)c1ccc(O)cc1 (stereo not drawn)	?	18	-6	12µM*	13%	-28%
O=C(NCc1ccccn1)c1cccc(S(=O)(=O)Nc2ccccc2Cl)c1	15%	.	.	?	4%	.
O=C(Nc1ccc2c(c1)OCO2)c1ccc(CO)cc1	i	.	.	356%	4%	.
Nc1nnnn1/N=C/c1ccc(Cl)cc1	4%	2	-5	-1%[0.00184 µM]	1%	2%
Cc1cc(=O)oc2cc(OCC(=O)OC(C)C(=O)NC3CCCC3)ccc12 (stereo not drawn)	18%	-10	0	?	-1%	.
C(=C\c1nc(-c2ccccc2)no1)/c1ccccc1	?	48*	30*	290%	7%	-5%
COc1ccc(C(=O)NC(=S)Nc2cccnc2)cc1Cl	-10%	-3	-3	16%	-18%	-1%
O=c1[nH]c2ccc(NCc3ccc(OCc4ccccc4Cl)cc3)cc2[nH]1	20%	23	23*	11%	1%	5%
Cc1cccc(NC(=O)c2ccc([N+](=O)[O-])s2)n1	8.3µM*	61*	61*	?	-10%	-27%
COc1ccccc1C(=O)NNC(=O)c1cccc(Br)c1	-13%	.	35*	166%	-6%	-25%
Cc1ccc(C(C(=O)NC2CCCCC2)N(Cc2ccco2)C(=O)C2COc3ccccc3O2)o1 (stereo not drawn)	.	15	3	7.4µM*	-1%	11%
CCN(CC)Cc1c(C(=O)N/N=C(\C)c2ccncc2)nnn1-c1nonc1N	?	-21	-2	-1%	-1%	1%
CCCCn1c(NS(=O)(=O)c2ccc(C)cc2)c(S(=O)(=O)c2ccccc2)c2nc3ccccc3nc21	4.1µM*	-5	-5	?	-7%	6%
CC1CC(=O)c2cnc(NCc3ccco3)nc2C1 (stereo not drawn)	?	53	16*	19%	5%	-5%
CCCNC(=O)COC(=O)c1cc2c(=O)n3ccccc3nc2s1	57%	17	15	45%	3%	6%
SMILES	Pf growth 96h	Shiga inhibitor	Cycloheximide cs	Pf growth 48h	SARS PLpro yeast	NS1 inh
Oc1ccc(C[C@@H]2CNCCN2CCCCC2CCCCC2)cc1	?	.	.	?	1%	.
Cc1cccc(NC(=O)c2ccc([N+](=O)[O-])s2)c1C	-85%	4	5	2.6µM*	-101%	-2%
CCOc1ccc(S(=O)(=O)NCCC(=O)Nc2nnc(C)s2)cc1	10%	6	-3	1%	2%	-8%
CC1(C)Oc2ccc(NC(=O)c3ccco3)cc2O1	-24%	91*	32*	138%	-14%	-29%
COc1cccc(NC(=S)NCc2ccc3c(c2)cc(C)n3C)c1	-125%	1	-3	-19%	-1%	.
COc1cc2[nH]c(=O)n(CCC(=O)N3CCN(Cc4ccc5c(c4)OCO5)CC3)c(=O)c2cc1OC	-23%	8	6	-23%	-4%	.
Cc1ccc(S(=O)(=O)N2CCOCC2)cc1NC(=O)CSc1nnc(C2CC2)n1C1CC1	-14%	.	.	-2%	-10%	.
COc1ccc2oc(C(=O)OCC(=O)N3CCCCC3C)c(C)c2c1 (stereo not drawn)	.	.	.	.	-1%	.
CC(C)=CCCC(C)CN1CCC(O)CC1 (stereo not drawn)	0%	-12	-4	10%	.	1%
Cc1ccc(N=C2CCCCCN2C)c(C#N)c1	?	7	2	23%	-8%	11%
COc1cc(OC)cc(-c2c(-c3cccs3)c3cc(-c4cnc(N)nc4)ccc3n2C)c1	.	.	.	.	-7%	.
CCc1ccc(N/C(=N/c2nc(C)cc(C)n2)NC(C)=O)cc1	?	-2	7	.	-4%	1%
CN(C)Cc1c(O)ccc2ccccc12	-3%	18	1	?	-1%	-2%
COc1ccc(CC2(CO)CCN(C(C)Cc3ccc(Cl)cc3)CC2)cc1 (stereo not drawn)	8%	-8	1	12µM*	0%	5%
CCc1ccc(NC(=O)c2[nH]c(C)c(C(C)=O)c2C)cc1	-16%	56*	42*	-13%	-40%	-17%
Cn1c(=NC(=O)CS(=O)(=O)c2ccccc2)sc2ccccc21	39%	.	.	75%	0%	.
COc1cc(OC)cc(-c2c(-c3cccs3)c3cc(-c4ccc(OC)c(F)c4)ccc3n2C)c1	?	.	.	?	-8%	.
COc1ccccc1NC(C)=O	72%	-12	-2	8%	5%	0%
COc1ccc(CC2(CO)CCN(Cc3cccnc3)CC2)cc1	-18%	33	38*	10µM*	-1%	4%
COc1ccc(C2C(C#N)=C(N)N(N(C)C)C3=C2C(=O)CC(C)(C)C3)cc1 (stereo not drawn)	166%	-6	1	3%	2%	0%
COc1cccc(-c2nc(NCc3cccnc3)c3ccccc3n2)c1O	?	37	19*	12µM*	1%	0%
CCOC(=O)CC1COCCN1C(=O)c1cc(COc2ccc(F)cc2Cl)on1 (stereo not drawn)	?	61*	39*	?	-5%	-25%
